Test [1] concerns the target Glucocorticoid receptor (Homo sapiens) (UniProt P04150). As to the kind of experiment: GR-GFP Redistribution (AID 450;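 active = compounds whose dose series gives a full or clear partial fitted curve of increased nuclear translocation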; also: potency is read from the fitted curve at half-maximal effect). The conditions noted are these: U2OS GR-GFP nuclear translocation, laser cytometry, 2 h.
The target is the same in test [2]. As to the kind of experiment: GR-EFC Redistribution (AID 451; calls by dose curve; also: potency is read from the fitted curve at half-maximal effect). The conditions noted are these: CHO-K1 GR-EFC translocation, beta-gal luminescence, 2 h. The gist of the method:
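CHO-K1 cells expressing nuclear EA and GR-ED fragments of b-gal; compounds titrated up to 46 uM final, 2 h at 37 C. GR nuclear translocation read as complemented b-gal luminescence after 1 h RT detection.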

The target of test [3] is Mitogen-activated protein kinase 10 (Mus musculus) (UniProt Q61831). As to the kind of experiment: JNK3 AlphaScreen Assay (AID 530).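 Also: kinase came from lysate of stimulated human HepG2 cells; signal reports phosphorylation of biotinylated GST-cJun 1-79 at Ser73 with 10 µM ATP; % is scaled to controls: 0 for no effect and ±100 for the full control effect.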 The conditions noted are these: JNK3 lysate, c-Jun phosphorylation; series mostly up to 57.1 µM. The method, boiled down: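 Activity was read by AlphaScreen after JNK3-containing HepG2 lysate (cytokine pre-activated) phosphorylated biotinylated GST-cJun with 10 uM ATP at room temperature. Phospho-Ser73 cJun antibody with Protein-A acceptor beads provided detection.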

The nature of test [4]: AP1 Signaling Pathway (AID 357). Also: % is scaled to controls: 0 for no effect and ±100 for the full control effect. The conditions noted are these: ME-180 AP-1-bla reporter, EGF-induced, beta-lactamase ratio, 5 h. The gist of the method: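 Cells are seeded overnight, exposed to compound titrations and an EC50 level of EGF for 5 hours at 37 °C, then loaded with CCF4 dye for 2.5 hours. Beta-lactamase activity under the AP-1 element is read as a blue/green ratio.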

Test [5] can be described thus: Stat Signaling Pathway (AID 446).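 Also: ME-180 cervical cancer cells given 40 pM IL-6 alongside compound; SIE-controlled beta-lactamase reporter measured as 460/530 nm FRET emission ratio; % is scaled to controls: 0 for no effect and ±100 for the full control effect.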 The conditions noted are these: ME-180 (cervical carcinoma) SIE beta-lactamase reporter, IL-6 stimulated, 5 h; series mostly up to 17.2 µM. The method, boiled down:
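Overnight-plated ME-180 cells bearing a STAT Inducible Element beta-lactamase reporter; 5 h co-exposure to compound and 40 pM IL-6; values normalized to 300 pM IL-6 and 125 nM JAK inhibitor controls.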

Test [6] is described as follows: NFAT Signaling Pathway (AID 444).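 Also: carbachol stimulus at about its EC50 of 1 µM final; % is scaled to controls: 0 for no effect and ±100 for the full control effect.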 The conditions noted are these: Jurkat NFAT-bla M1, carbachol, beta-lactamase ratio, 5 h. The method, boiled down:
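Jurkat cells with NFAT-driven β-lactamase reporter and co-expressed M1 receptor, stimulated with carbachol (final 1 uM, ~EC50), compound titration, 5 h at 37 °C. CCF4 loaded 1 h at RT; 460/530 nm ratio gave %activity and AC50.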

The target of test [7] is Cytochrome P450 1A2 (Homo sapiens) (UniProt P05177). Kind of test: p450-cyp1a2 (AID 410; calls by dose curve; also: potency is read from the fitted curve at half-maximal effect;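 as to activity change, negative = inhibition: -100% = full effect of reference inhibitor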). As to conditions: recombinant CYP1A2, luciferin-ME demethylation, luminescence; series mostly up to 57 µM. The gist of the method: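 O-Demethylation of luciferin 6' methyl ether by human CYP1A2 is monitored as luciferase luminescence. Substrate sits at Km (100uM); enzyme is 20nM. Values are scaled to 57 uM furafylline as maximal inhibition.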

The nature of test [8]: Cell Viability - BJ (AID 421; calls by dose curve;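 also: potency is read from the fitted curve at half-maximal effect; cells exposed to compound for 40 hours at 37 °C before readout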). As to conditions: BJ fibroblast viability, qHTS. The gist of the method:
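Quantitative HTS: ATP depletion in BJ cells after 40 hr compound exposure in complete culture medium, detected with CellTiter-Glo; AC50 from standard Hill fits.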

Test [9] can be described thus: Cell Viability - Jurkat (AID 426;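 active = dose-dependent loss of cell ATP signal giving a full or clear fitted curve, ranked by lower potency value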; also: potency is read from the fitted curve at half-maximal effect). As to conditions: qHTS. The method, boiled down:
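Cells of the human T-cell leukemia line Jurkat (E6-1) are seeded at 5000 per well, treated with compound across a concentration range for 40 hours at 37 °C, then lysed with CellTiter-Glo; luminescence reports ATP.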

The nature of test [10]: Cell Viability - Hek293 (AID 427;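 active = compounds whose dose-response curve shows a full or clear partial loss of cell viability, called from curve shape rather than a numeric limit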;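 also: potency is read from the fitted curve at half-maximal effect; cells exposed to compound for 40 hours at 37 °C before reading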). As to conditions: qHTS. The gist of the method: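 AC50 values derive from Hill-modelled concentration-response of ATP-based luminescence, normalized between DMSO-only and 100 uM tamoxifen controls. Cells were exposed in complete culture medium for 40 hr at 37 °C before detection.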
Test [11] in a line: Cell Viability - MRC5 (AID 434; calls by dose curve;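 also: potency is read from the fitted curve at half-maximal effect; potency reflects cytotoxicity seen as loss of intracellular ATP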). As to conditions: MRC5 lung fibroblast viability, qHTS. The gist of the method: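 ATP luminescence read-out (CellTiter-Glo, 20 min RT) after 40 hr, 37 °C compound exposure of 1500 MRC5 cells/well. Data normalized to DMSO (basal) and 100 uM tamoxifen (100% inhibition); AC50 from standard Hill equation.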
Test [12] is described as follows: Cell Viability - SK-N-SH (AID 435; calls by dose curve;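 also: potency is read from the fitted curve at half-maximal effect; compound exposure lasted 40 h at 37 °C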). The conditions noted are these: SK-N-SH neuroblastoma cell viability qHTS. The gist of the method: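 SK-N-SH neuroblastoma cells (1500/well) treated 40 h at 37 °C in complete medium; viability read as cellular ATP by CellTiter-Glo luminescence. Normalized to DMSO and 100 uM tamoxifen; AC50 from Hill fits of qHTS concentration-response.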

Test [13] is described as follows: Cell Viability - NIH 3T3 (AID 541; active = well fitted curve in the direction sought with a large enough effect; an effect the other way counts as inactive or inconclusive; also: potency is read from the fitted curve at half-maximal effect; nearly all actives have a fitted effect of over 25% in size). As to conditions: NIH 3T3 cell viability, qHTS; series mostly up to 92.2 µM. The gist of the method:
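Cells seeded at 1000/well, rested 5 hr at 37 °C, then dosed and incubated 40 hr at 37 °C. CellTiter-Glo added, 20 min room temperature, luminescence read. AC50 by Hill fit.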

A short description of test [14]: Cell Viability - HUV-EC-C (AID 542; active = well fitted curve in the direction sought with a large enough effect; an effect the other way counts as inactive or inconclusive; also: % is scaled to controls: 0 for no effect and ±100 for the full control effect; nearly all actives have a fitted effect of over 35% in size). The conditions noted are these: HUV-EC-C endothelial cell viability, qHTS; series mostly up to 92.2 µM. The method, boiled down: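 Cells were seeded at 1000 per well and incubated 5 hr at 37 °C before compound addition. After 40 hr at 37 °C, CellTiter-Glo reagent was added for 20 min and luminescence read. AC50 values came from Hill-equation modelling.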

Test [15] in a line: Cell Viability - H-4-II-E (AID 543; active = well fitted curve in the direction sought with a large enough effect; an effect the other way counts as inactive or inconclusive; also: potency is read from the fitted curve at half-maximal effect; nearly all actives have a fitted effect of over 35% in size). As to conditions: H-4-II-E rat hepatoma viability; series mostly up to 92.2 µM. The method, boiled down:
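Cells seeded at 1500 per well and rested 5 hr; compounds added; 40 hr incubation at 37 °C; CellTiter-Glo added, 20 min at room temperature; luminescence read. Hill-equation fits gave AC50.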

Ten molecules from PubChem BioAssay (NCATS) can be followed below.

Structures are written as SMILES. “And” between values parts separate entries of the source, which are not always exact repeats. Equal values may be shown once. Results filed as inconclusive are left out. The source holds several records for some structures; these can differ, active in one and inactive in another. The source made the active and inactive calls. Unless noted, calls follow the shape of the dose curve; as a rule, active = well fitted curve in either direction with a large enough effect (not every such curve was filed as active); inconclusive = small, poorly fitted or top-dose-only effect, or another doubt; inactive = flat fitted curve, though single readings scatter.

Chain of Cytochrome P450 1A2 (Homo sapiens) (P05177 whole entry, looked up): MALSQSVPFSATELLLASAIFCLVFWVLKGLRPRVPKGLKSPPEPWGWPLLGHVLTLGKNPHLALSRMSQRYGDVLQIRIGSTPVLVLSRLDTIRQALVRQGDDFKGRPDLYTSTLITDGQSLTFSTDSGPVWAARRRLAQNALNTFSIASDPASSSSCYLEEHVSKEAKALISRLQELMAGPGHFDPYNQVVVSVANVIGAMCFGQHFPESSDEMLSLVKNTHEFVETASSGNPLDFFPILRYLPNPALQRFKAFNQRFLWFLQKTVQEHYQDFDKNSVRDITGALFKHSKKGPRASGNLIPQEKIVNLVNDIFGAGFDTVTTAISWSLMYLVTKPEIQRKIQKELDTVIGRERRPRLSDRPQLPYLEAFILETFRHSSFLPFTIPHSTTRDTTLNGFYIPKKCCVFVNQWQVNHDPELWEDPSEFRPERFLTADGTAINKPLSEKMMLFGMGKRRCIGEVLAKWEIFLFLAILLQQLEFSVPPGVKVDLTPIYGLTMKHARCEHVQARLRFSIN
Chain of Glucocorticoid receptor (Homo sapiens) (P04150 whole entry, looked up): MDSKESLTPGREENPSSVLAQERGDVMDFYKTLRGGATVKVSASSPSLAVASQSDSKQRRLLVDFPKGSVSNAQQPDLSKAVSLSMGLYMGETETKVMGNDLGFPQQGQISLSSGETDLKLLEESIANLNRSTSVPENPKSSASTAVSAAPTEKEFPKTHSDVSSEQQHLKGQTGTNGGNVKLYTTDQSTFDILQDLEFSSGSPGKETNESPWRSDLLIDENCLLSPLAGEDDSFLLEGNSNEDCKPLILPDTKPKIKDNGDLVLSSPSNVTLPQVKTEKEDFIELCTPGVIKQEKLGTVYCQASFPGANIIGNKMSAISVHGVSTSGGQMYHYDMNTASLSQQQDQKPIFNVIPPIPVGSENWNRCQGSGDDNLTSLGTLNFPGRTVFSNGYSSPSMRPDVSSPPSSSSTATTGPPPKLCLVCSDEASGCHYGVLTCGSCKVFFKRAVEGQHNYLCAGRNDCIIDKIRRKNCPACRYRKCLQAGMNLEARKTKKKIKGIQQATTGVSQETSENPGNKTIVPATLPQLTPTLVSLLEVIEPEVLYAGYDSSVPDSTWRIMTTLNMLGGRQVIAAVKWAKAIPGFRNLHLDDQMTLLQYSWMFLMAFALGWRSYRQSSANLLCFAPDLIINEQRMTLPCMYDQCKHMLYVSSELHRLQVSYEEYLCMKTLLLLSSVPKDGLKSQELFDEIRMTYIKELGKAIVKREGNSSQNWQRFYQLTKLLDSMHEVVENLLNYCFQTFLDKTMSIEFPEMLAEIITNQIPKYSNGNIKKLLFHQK

Turning to `NC(=O)c1ccc(-c2nc(-c3ccc4c(c3)OCO4)c(-c3ccccn3)[nH]2)cc1`, the Potency in test [1] and in [2] was > 46 µM (inactive) throughout. Further, in test [3], the molecule was called inactive.
With `CC(C[N+](C)(C)C)OC(N)=O` (stereo not given), the activity change, negative = inhibition in test [4] (at 17.2 µM (top of the series)) was 1.75% (inactive). Also, in test [5], the molecule was called inactive. The Potency in test [1] is > 20.6 µM (inactive).
Take `NC[C@H](O)c1ccc(O)c(O)c1`: the activity change, negative = inhibition in [4] (at 38 µM (top of the series)) was -15.3% (inactive) and -4.21% (inactive); in [6] (at 38 µM (top of the series)), -7.25% (inactive) and 5.9% (inactive). Besides, the result in test [5] and in test [3] was inactive. For the same molecule, the Potency in test [1] and in test [2] was > 46 µM (inactive) each time.
As to `COc1ccc2nc(S(=O)Cc3ncc(C)c(OC)c3C)[nH]c2c1` (stereo not given), the activity change, negative = inhibition in [4] (at 17.2 µM (top of the series)) is 4.02% (inactive) and -1.7% (inactive); in test [6] (at 17.2 µM (top of the series)), -26.1% (inactive) and -10.4% (inactive). Moreover, the molecule was called inactive in test [5] and in test [3].
For `CCOC(=O)C1=C[C@]2(CC)CCCN3CCc4c(n1c1ccccc41)[C@@H]32`, the molecule was classed as inactive in test [5]. In addition, the Potency in test [1] was > 20.6 µM (inactive).
Regarding `Cc1cc2c(C(C)C)c(O)c(O)c(C=O)c2c(O)c1-c1c(C)cc2c(C(C)C)c(O)c(O)c(C=O)c2c1O`, the Potency is 15.8 µM (active) in [7]; > 20.6 µM (inactive) and > 46 µM (inactive) in [1]; > 20.6 µM (inactive) and > 46 µM (inactive) in test [2]. In test [6] (at 17.2 µM (top of the series)), the activity change, negative = inhibition is -68.3% (active).
Take `N#Cc1ccc(C(c2ccc(C#N)cc2)n2cncn2)cc1`: the activity change, negative = inhibition in test [4] (at 17.2 µM (top of the series)) is -15.5% (inactive); in [6] (at 17.2 µM (top of the series)), -8.25% (inactive). Moreover, the molecule was classed as inactive in test [5] and in test [3]. The Potency in test [1] and in [2] was > 20.6 µM (inactive) throughout.
Consider `CCOC(=O)C1=C[C@@]2(CC)CCCN3CCc4c(n1c1ccccc41)[C@H]32`, for which the activity change, negative = inhibition in test [4] (at 38 µM (top of the series)) was 94.5% [activator] (active); in test [6] (at 17.2 µM (top of the series)), -3.7% (inactive); in [6] (at 38 µM (top of the series)) it was 0.129% (inactive). The Potency result was “inactive and 39.8 µM (active)” in test [7]; > 46 µM (inactive) and > 20.6 µM (inactive) in test [1]; > 46 µM (inactive) and > 20.6 µM (inactive) in test [2]. In addition, the call in [5] and in test [3] was inactive.
With `NCCc1ccc(O)c(O)c1`, the activity change, negative = inhibition was 2.68% (inactive) in test [4] (at 38 µM (top of the series)) and 11.4% (inactive) in test [6] (at 38 µM (top of the series)). Besides, the outcome in test [5] and in test [3] was inactive.
On to `Cn1cnc([N+](=O)[O-])c1Sc1ncnc2nc[nH]c12`, for which the activity change, negative = inhibition in test [4] (at 38 µM (top of the series)) is 8.24% (inactive); in [6] (at 17.2 µM (top of the series)) it was 13.3% (inactive); in [6] (at 38 µM (top of the series)) it was 19.1% (inactive). Also, the Potency is > 92 µM (inactive) in [8]; 384 nM (active) in test [9]; 2.04 µM (active) in test [10]; > 92 µM (inactive) in test [11]; 529 nM (active) in [12]; > 46 µM (inactive) and > 20.6 µM (inactive) in test [1]. Further, the Potency in [2] was > 46 µM (inactive) and > 20.6 µM (inactive); in test [13], 3.98 µM (active); in [15], 631 nM (active). The result in test [5], in test [3] and in test [14] was inactive.
